# Assay results as given in PubChem BioAssay.
# Activity calls are given as the source filed them.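 Rule for the calls, unless noted: active = visually confirmed hit in the image check and inhibition above 20%; inconclusive = visually confirmed hit but inhibition not above 20%; inactive = no visual hit in the image check.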
# Experiments:
# [1] = inhibitors of TNFa-induced NFkB p65 translocation, primary screen, imaging, HUVEC, MLSMR starter and 10KST1 sets (AID 438;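 active = inhibition above 20% together with a positive visual image hit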;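 note: compound added about 3h40 before a 20 min TNFalpha stimulation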;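 for inhibition: signal is the nuclear over cytoplasmic p65 intensity ratio per well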); conditions: HUVEC TNFa-induced p65 nuclear translocation; cell count: measured here: nuclei count (cytotoxicity indicator), at 2.08 µM; inhibition: at 2 µM, stronger effect = higher value, 0% TNFa-plus-vehicle, 100% no-TNFa wells
# [2] = inhibitors of mutant huntingtin aggregation, primary screen, imaging, exon1htt(103Q)mCFP cells, high-content imaging (AID 483;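 active = visual image review flags a hit and inhibition of aggregation exceeds 20%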;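 note: compound exposure lasted 3 days before fixation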;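 for nuclei count: percent of the per-plate median nuclei count of sample wells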); conditions: exon1htt(103Q)mCFP cell line, aggregate imaging, at 2 µM; inhibition of aggregation: stronger effect = higher value; nuclei count: measured here: cell count, toxicity
# [3] = inhibitors of E-selectin induction by TNFa, primary screen, imaging, HUVEC, immunofluorescence, MLSMR starter and 10KST1 sets (AID 487); conditions: HUVEC TNFalpha-induced E-selectin immunofluorescence imaging, at 2 µM; inhibition: stronger effect = higher value; nuclei count: measured here: cell number, toxicity;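 for inhibition: signal is fraction of cell area covered by stained E-selectin grains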;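 for nuclei count: 100% = median nuclei count of all wells on the same plate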
# [4] = target: Voltage-gated potassium channel subunit beta-2 (Rattus norvegicus) (UniProt P62483); assay: KvBeta enzyme negative modulators, primary screen, biochemical, NADPH fluorescence (AID 622;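 active = fluorescence slope higher than the sample average by over 3 SD, cut at about -0.22 in these data, passing the limit was not always enough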;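 note: slope of raw intensity against log time taken from 70 to 1610 s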); conditions: recombinant KvBeta, 4-cyanobenzaldehyde reduction, at 10 µM, stronger effect = higher value
# [5] = target: Voltage-gated potassium channel subunit beta-2 (Rattus norvegicus) (UniProt P62483); assay: KvBeta positive modulators, primary screen, biochemical, NADPH fluorescence (AID 623;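 active = NADPH fluorescence slope more negative than the mean of all samples by about 3 SD, 99.7% confidence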;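 note: fluorescence intensity change per second fitted from 20 to 320 s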); conditions: Recombinant KvBeta, NADPH fluorescence decrease slope, 10 min; at 10 µM; stronger effect = lower value
# [6] = target: Alpha-2C adrenergic receptor (Homo sapiens) (UniProt P18825); assay: modulators of alpha2C/GIRK thallium flux, primary screen, cell-based, HEK293 alpha2C/GIRK1/2 (AID 624;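 active = fluorescence slope after compound addition differing from the mean of all screened samples at 99.7% confidence, in either direction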;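 note: slope of fluorescence ratio to pre-addition baseline per second over 15 to 24 s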); conditions: thallium flux BTC fluorescence, at 10 µM, actives lie on both sides
# [7] = inhibitors of Sendai virus-induced IRF3 signaling, primary screen, TLR/RLR signaling modifier project, cell-based, Sendai virus stimulus, luciferase, 10K MLSCN set (AID 602276;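 active = inhibition at or above 50% at 10 µM; inactive = inhibition below 50%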;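 note: firefly luciferase from ISG56 promoter only with Renilla not read in this screen; 0% = Sendai virus plus DMSO and 100% = medium plus DMSO without virus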); conditions: HEK293 RL24 IRF3 luciferase reporter, at 10 µM, stronger effect = higher value
# [8] = inhibitors of poly I:C-induced TLR3 signaling, primary screen, cell-based, poly I:C stimulus, luciferase, 10K MLSCN set (AID 602277;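 active = inhibition of the reporter signal at or above 50%; inactive = inhibition below 50%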); conditions: HEK293-TLR3 RL24 IRF3 luciferase reporter, at 10 µM, stronger effect = higher value
# Chain of Alpha-2C adrenergic receptor (Homo sapiens) (P18825 whole entry, looked up): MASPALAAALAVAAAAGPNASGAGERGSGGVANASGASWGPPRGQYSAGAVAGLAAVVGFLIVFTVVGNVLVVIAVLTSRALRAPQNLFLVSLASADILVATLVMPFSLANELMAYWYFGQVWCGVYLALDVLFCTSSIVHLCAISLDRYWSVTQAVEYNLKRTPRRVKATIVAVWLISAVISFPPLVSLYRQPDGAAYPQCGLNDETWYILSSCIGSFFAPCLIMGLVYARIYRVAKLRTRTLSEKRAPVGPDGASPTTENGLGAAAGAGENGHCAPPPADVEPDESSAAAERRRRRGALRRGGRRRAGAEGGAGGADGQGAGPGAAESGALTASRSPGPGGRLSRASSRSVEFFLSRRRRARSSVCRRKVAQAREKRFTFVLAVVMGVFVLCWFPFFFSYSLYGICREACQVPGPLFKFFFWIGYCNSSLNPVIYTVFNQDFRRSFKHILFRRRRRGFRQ
# Chain of Voltage-gated potassium channel subunit beta-2 (Rattus norvegicus) (P62483 whole entry, looked up): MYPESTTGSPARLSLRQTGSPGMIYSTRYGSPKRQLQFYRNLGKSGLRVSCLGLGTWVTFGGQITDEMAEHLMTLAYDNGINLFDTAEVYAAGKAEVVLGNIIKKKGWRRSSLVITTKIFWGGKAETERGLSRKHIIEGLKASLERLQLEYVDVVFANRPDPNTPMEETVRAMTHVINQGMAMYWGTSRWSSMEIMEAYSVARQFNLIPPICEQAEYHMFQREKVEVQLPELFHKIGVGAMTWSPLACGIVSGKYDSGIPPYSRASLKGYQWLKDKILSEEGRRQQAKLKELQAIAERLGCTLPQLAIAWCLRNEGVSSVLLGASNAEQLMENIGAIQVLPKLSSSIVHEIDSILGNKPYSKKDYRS
SMILES,cell count [1],inhibition [1],inhibition of aggregation [2],nuclei count [2] [%],inhibition [3],nuclei count [3] [%],fluorescence slope [4],NADPH fluorescence slope [5],slope [6],inhibition [7],inhibition [8]
Cc1nnc(SCC(=O)Nc2ccc(Br)cn2)[nH]c1=O,359,-8.5% (inactive),18.1% (inactive),117,-43.2% (inactive),114,-0.426 (inactive),-1.1e-05 (inactive),0.00432 (inactive),15.8% (inactive),5.27% (inactive)
COCCn1nnnc1CN1CCC(Cc2ccccc2)CC1,513,-16.4% (inactive),-12.1% (inactive),113,-71.7% (inactive),96.1,-0.484 (inactive),-6.1e-05 (inactive),0.00482 (inactive),12.6% (inactive),13.6% (inactive)
CCN(CC)CCOC(=O)c1c(C)oc2ccc(O)cc12,418,11.9% (inactive),-8.4% (inactive),74.1,30.6% (inactive),106,-0.5 (inactive),-8e-05 (inactive),0.00511 (inactive),8.25% (inactive),6.72% (inactive)
CSc1nnc(-c2ccc(NC(=O)CCc3ccccc3)cc2)n1C,711,-28.4% (inactive),-1.8% (inactive),100,-79.2% (inactive),120,-0.474 (inactive),-3e-05 (inactive),0.00726 (inactive),-3.25% (inactive),15.4% (inactive)
O=C(NCC1CCCO1)C1CCN(S(=O)(=O)c2cccc3cccnc23)CC1 (configuration not stated),651,-5% (inactive),6.8% (inactive),104,-63.2% (inactive),114,-0.516 (inactive),1.4e-05 (inactive),0.00614 (inactive),10.7% (inactive),25.3% (inactive)
CC(C)Cc1nc2oc3c(N4CCN(CCO)CC4)ncnc3c2c2c1CCCC2,450,-11.5% (inactive),-9.1% (inactive),99.9,6.5% (inactive),119,-0.475 (inactive),4e-05 (inactive),0.00359 (inactive),-8.86% (inactive),31.2% (inactive)
Cc1ccc(C(C)n2cc(C(=O)NCCN3CCN(C)CC3)nn2)cc1 (configuration not stated),429,12.1% (inactive),-6.7% (inactive),117,-7.3% (inactive),119,-0.575 (inactive),-1.3e-05 (inactive),0.00588 (inactive),3.51% (inactive),7.62% (inactive)
